Measured values: PubChem BioAssay (Tox21)
Results filed as inconclusive are left out. Entries that show only a call come without a potency. Calls of active or inactive are those of the source. Calls come from the whole dose curve; as a rule, active = well fitted cell-killing curve with a large enough effect in the repeat runs; inconclusive = weak or mixed curves, or effect the other way; inactive = flat fitted curve, though single readings scatter.

test: qHTS RealTime-Glo MT Cell Viability Assay in HEK293 cells - 24 hour (AID 1224886); details: RealTime-Glo luminescence; series mostly up to 76.8 µM; note: nearly all actives have a fitted effect of over 50% in size
Description: National Center for Advancing Translational Sciences [NCATS]
NIH Chemical Genomics Center [NCGC]
U.S. Environmental Protection Agency [EPA]
National Institutes of Environmental Health Sciences [NIEHS]
National Toxicology Program [NTP]
U.S. Food and Drug Administration [FDA]
Measure of cell viability is critical in the cell-base assay. Analysis of cell viability is necessary for the characterization of cell responses to cytotoxic drugs and environmental stress. A RealTime-Glo MT Cell Viability Assay to monitor cell viability in real time of continues cell culture during 40 hours of compound treatment was used to screen Tox21 10K library compounds in Hek293 cells. The RealTime-Glo MT Cell Viability Assay is a nonlytic, homogeneous, bioluminescent method to measure cell viability in real time using a simple, plate-based method. The assay involves adding NanoLuc luciferase and a cell-permeant prosubstrate to cells in culture. Viable cells reduce the proprietary prosubstrate to generate a substrate for NanoLuc luciferase. This substrate diffuses from cells into the surrounding culture medium, where it is rapidly used by the NanoLuc Enzyme to produce a luminescent signal. The signal correlates with the number of viable cells, making the assay well suited for cytotoxicity studies.
Tox21 Assay Protocol Summary:
The mixture of Hek293 cell suspension and reagents were dispensed at 600cells/6 ul/well in 1536-well tissue culture treated black solid bottom plates using a Multidrop dispenser. After the assay plates were incubated at a 37 C/5% CO2 incubator for 5 hours, 23 nL of compounds dissolved in DMSO, positive and negative controls was transferred to the assay plate by a pintool work station. The plates were incubated at 37 C for 40 hours. The luminescence intensity were measured at 0h, 8h, 16h, 24h, 32h and 40h time points using ViewLux plate reader during compound treatment.
Potency is the fitted concentration of half-maximal effect.

SMILES | Potency
CN(C)CCCN1c2ccccc2CCc2ccccc21 | inactive
O=Nc1ccc(NO)cc1 | inactive
CC(NCCC(c1ccccc1)c1ccccc1)c1ccccc1 (stereo not given) | 19 µM (active)
CCCCCCCCCCCCCc1ccccc1 | inactive
Cc1nc(Nc2ncc(C(=O)Nc3c(C)cccc3Cl)s2)cc(N2CCN(CCO)CC2)n1 | 30.1 µM (active)
O=C1c2c(O)ccc([N+](=O)[O-])c2C(=O)c2c([N+](=O)[O-])ccc(O)c21 | 19.3 µM (active)
CCCCOC(=O)C(C)CC (stereo not given) | inactive
CC1CCCCN1CCCOC(=O)c1ccc(OC2CCCCC2)cc1 (stereo not given) | 16.9 µM (active)
O=C(O)Cc1ccc(OCCNC[C@H](O)c2ccccc2)cc1 | inactive
CCNc1nc(NC(C)CC)nc(OC)n1 (stereo not given) | inactive
CC(C)=CCCC(C)O (stereo not given) | inactive
O=C(Nc1ccc(Cl)cc1)Nc1ccc(Cl)c(C(F)(F)F)c1 | 5.35 µM (active)
CCOC(=O)CC(C)O (stereo not given) | inactive
CCc1ccc(O)c(C(C)(C)C)c1 | inactive
CC1CNCC(C)O1 (stereo not given) | inactive
CC(C)(C)C1=CC(=O)C=C(C(C)(C)C)C1=O | inactive
Cc1cc2c(C(C)C)c(O)c(O)c(C=O)c2c(O)c1-c1c(C)cc2c(C(C)C)c(O)c(O)c(C=O)c2c1O | 10.7 µM (active)
OCCCS | inactive
OCCCc1cccnc1 | inactive
C[C@@]12C(=O)OC(=O)[C@]1(C)C1CCC2O1 | 6.74 µM (active)

SMILES | Potency
Cc1cccc(Br)c1 | inactive
CC1=CCC(=O)O1 | inactive
O=C1Nc2ccc(Cl)cc2[C@@](C#CC2CC2)(C(F)(F)F)O1 | 23.9 µM (active)
CC(=O)OC(OC(C)=O)c1ccc([N+](=O)[O-])o1 | 44.4 µM (active)
O=C(O)c1cccc(Cl)n1 | inactive
CCOC(OCC)C(=O)c1ccccc1 | inactive
CCc1cccc(C)c1 | inactive
CCCCCCCCCCCC(=O)N(CC)CC | inactive
CCC1(c2cnc[nH]2)Cc2ccccc2C1 | inactive
CCCCCCCC(=O)OCC | inactive
CCN(CC)CCOc1ccc(C(O)(Cc2ccc(Cl)cc2)c2ccc(C)cc2)cc1 (stereo not given) | 19 µM (active)
c1ccc2c(c1)CCC2 | inactive
SCCCCCCCCS | inactive
COc1cccc(OC)c1O | inactive
c1cc[nH]c1 | inactive
C1CC(COCC2CO2)CCC1COCC1CO1 (stereo not given) | inactive
Cc1cc(=O)[nH]c(=O)[nH]1 | inactive
C/C=C/c1ccc(OC)c(OC)c1 | inactive
CCCN(CCc1cccs1)[C@H]1CCc2c(O)cccc2C1 | 7.56 µM (active)
C=C[C@](C)(O)CC[C@@H]1[C@@]2(C)CCCC(C)(C)[C@@H]2CC[C@@]1(C)O | 21.9 µM (active)
